# About 83,000 compounds went through this panel and 20% of them were active in at least one assay; those are over-represented in the sample as a whole.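 Negative percent growth values reflect cell death: -40 means 40% of the cells present at the start died, and -100 means all died.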 The source made the active and inactive calls. The calls were made as follows: active = growth percent below 10; inactive = the rest.
# Tested on: MDA-MB-468 breast
# Experiment: NCI-60 one-dose screen, 48 h (100 = growth as untreated, 0 = no growth, -100 = all killed)
# Details: 10 µM unless noted
row,SMILES,growth
1,COC(=O)[C@]12CC[C@@H](C)[C@H](C)[C@@H]1C1=CC[C@@H]3[C@@]4(C)C(C#N)=CC(C)=C4CC[C@@]3(C)[C@]1(C)CC2,76.7% (inactive)
2,O=S(=O)(NCCNc1nccc(-c2c(-c3cccc(O)c3)nc3occn23)n1)c1ccc(C(F)(F)F)cc1,89% (inactive)
3,O=C(/C=C/C12c3ccccc3C(c3ccccc31)C1C(=O)NC(=O)C12)c1ccccn1 (stereo not given),-13.1% (active)
4,COc1cc2oc(-c3cccc(C(=O)Nc4ccccc4)c3)cc(=O)c2c(O)c1OC,69.4% (inactive)
5,O=[N+]([O-])c1ccc(Br)o1,105% (inactive)
6,CCCOC(=O)c1nc(N(CC2CCCCC2)C(=O)NC)sc1/N=C/c1ccccc1,-18.8% (active)
7,COc1ccc(C/C(C)=C(/c2ccc(OCCN3CCCCC3)cc2)c2ccc(OC(=O)NCc3ccccc3)cc2)cc1,-82.7% (active)
8,c1coc(-c2c3ccc(=[N+]4CCCCC4)cc-3oc3cc(N4CCCCC4)ccc23)c1,-88.6% (active)
9,CN1C(=O)N2CN3CCCN(C3)CN3C(=S)NC1C23 (stereo not given),102% (inactive)
10,O=C1/C(=C\c2cn(C(=O)c3ccc(Cl)cc3)c3ccccc23)c2ccccc2N1c1c(Cl)cccc1Cl,97.7% (inactive)
11,COc1ccc2c(c1)OC13Oc4cc(OC)ccc4C=C1CCCCC3=C2,95.6% (inactive)
12,O=C(Nc1ccc(Br)cc1)C1=NCCCCN1,97.6% (inactive)
13,CCOC(=O)N1CCc2c(sc3nc4nc[nH]n4c(=O)c23)C1,112% (inactive)
14,CCCCCCCCOc1ccc(/C=N/Nc2cc(C)nc3ccc(Br)cc23)cc1,90% (inactive)
15,CCN(CC)CCNC(=O)c1cn2ncnc(Oc3ccc(NC(=O)Nc4ccc(Cl)c(C(F)(F)F)c4)cc3)c2c1C,-80.7% (active)
16,COc1cc(C2CC(=O)Nc3c2c(C)nn3-c2nc3ccccc3[nH]2)cc(OC)c1OC (stereo not given),96.9% (inactive)
17,NCC(=O)NC(CC(=O)O)C(=O)O (stereo not given),102% (inactive)
18,O=CNc1cc(Cl)cc(Cl)c1,103% (inactive)
19,Cn1cc(-c2nc3c(F)cc4[nH]ncc4c3c3c2CCCC3)c(C(F)F)n1,52.9% (inactive)
20,C=C(C)[C@@H]1CCC[C@]2(C(=O)OC)CC[C@]3(C)[C@@H](CC[C@@H]4[C@@]5(C)CCCNC(C)(C)[C@@H]5CC[C@]43C)[C@@H]12,65.3% (inactive)

row,SMILES,growth
1,CN(CCO)c1ccc(N2Cc3ccccc3OC3=C2C(=O)c2c(O)ccc(O)c2C3=O)cn1,-64.7% (active)
2,Cc1c(Cl)cc(-n2c(=O)c3ccccc3c3ccccc3c2=O)cc1Cl,128% (inactive)
3,O=C(/C=C/c1ccccc1)c1ccc(O)c(CN2CCN(c3cc4c(cc3F)c(=O)c(C(=O)O)cn4C3CC3)CC2)c1,3.64% (active)
4,Nc1ccccc1NC(=O)c1ccc(CSc2nc(N3CCOCC3)c3cccn3n2)cc1,-11.1% (active)
5,COc1cc2c(c(O)c1Br)C(=O)c1c(O)cc(C[C@H](C)O)cc1[C@H]2[C@H]1c2cc(C[C@H](C)O)cc(O)c2C(=O)c2c1cc(OC)c(Br)c2O,-14.5% (active)
6,COc1ccc(/C=C(/C(=O)N2CCNCC2)c2cc(OC)c(OC)c(OC)c2)cc1O,-4.45% (active)
7,Nc1nc2ccc(-c3nc4ccc5[nH]ncc5c4c4c3CCC4)cc2s1,-5.96% (active)
8,COc1ccc(OC)c([N+](=O)[O-])c1C=O,81.9% (inactive)
9,N#Cc1ccccc1-c1ccc(Cn2c(-c3cscn3)nc3c(Cl)cccc32)cc1,55.7% (inactive)
10,Cc1ccc2c(N/N=C\c3ccco3)cc(C)nc2n1,70.2% (inactive)
11,COc1ccc2c(O)c(/C=C3\N=Nc4ccccc43)oc2c1C[C@@H]1CCNC[C@H]1F,74.4% (inactive)
12,C=C1C(=O)O[C@H]2[C@H]1CC/C(COC(=O)CCCCCCC(=O)OC/C1=C/CC[C@@]3(C)O[C@H]3[C@H]3OC(=O)C(=C)[C@@H]3CC1)=C\CC[C@@]1(C)O[C@@H]21,-23.9% (active)
13,c1cncc(-c2cn3nc(-c4c[nH]c5ccccc45)sc3n2)c1,-9.26% (active)
14,COc1ccc(O)c(-c2cc(-c3ccc(Cl)cc3)c(C#N)c(=O)[nH]2)c1,78.8% (inactive)
15,COC(=O)c1c(C)nc(Nc2nc3ccccc3s2)nc1-c1ccc(Cl)cc1Cl,104% (inactive)
16,c1cn2cc(-c3ccc4cn[nH]c4c3)nc(Nc3ccc(N4CCOCC4)cc3)c2n1,61.8% (inactive)
17,CS(=O)(=O)c1ccc2c(c1)c1c(n2Cc2ccc(Cl)cc2)CCCC1,50.4% (inactive)
18,CC1=C([Se]CC(OC(=O)CC[Se]c2ccccc2)C(=O)NCCCCCC(=O)OCc2ccccc2)C(=O)c2ccccc2C1=O (stereo not given),-7.59% (active)
19,O=C(Nc1ccccc1)C(CCCCN1C(=O)c2ccccc2C1=O)N1C(=O)c2ccccc2C1=O (stereo not given),103% (inactive)
20,C#CCC#CCN1CCC[C@H]1C(=O)NCC(=O)OC,99.1% (inactive)
